From PubChem BioAssay (NCI) come the findings set out here.

Compounds without any hit were thinned out: in the full panel of roughly 83,000, 20% have a hit.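 Testing used 96-well plates and a 48-hour single-concentration exposure. Example: -40 means 40% of the starting cells died.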 Unmarked numbers belong to inactive results. The source made the active and inactive calls. The calls were made as follows: active = growth percent below 10; inactive = the rest.

The assay relates to MDA-MB-468 breast. The assay can be described thus: NCI-60 one-dose screen, 48 h (100 = growth as untreated, 0 = no growth, -100 = all killed). The note with it: 10 µM unless noted.
Take `O=C(Nc1ccncc1)C(=O)c1cn(S(=O)(=O)c2cccc3ccccc23)c2ccccc12`: the growth is 19.5%.

For the molecule `CCN1C(=O)N(CC)C2C1NN=c1s/c(=C3\C(=O)N(CCC(C)C)c4ccccc43)c(=O)n12` (stereo not given), the growth was 27.1%.

For the molecule `CCNC(=O)Oc1ccc[nH]c1=O`, the growth is 86.9%.

Regarding `CCn1c(=O)n(C)c2c(=O)n(C)c(=O)n(C)c21`, the growth is 103%.

As to `CC1(C)CC[C@]2(CN)CC[C@]3(C)C(=CC[C@@H]4[C@@]5(C)CCCNC(C)(C)[C@@H]5CC[C@]43C)[C@H]2C1`, the growth was 96.1%.

Consider `O=C(/C=C\c1cccc([N+](=O)[O-])c1)/C=C/c1cccc([N+](=O)[O-])c1`, for which the growth was 91.4%.

`CC(C)C1=NOC(=O)C1=Cc1cn(-c2ccco2)nc1-c1ccccc1`: the growth is 54%.

On to `CC1(C)[C@@H](NOCCCN)CC[C@]2(C)[C@H]3C(=O)C=C4[C@@H]5C[C@](C)(C(=O)O)CC[C@]5(C)CC[C@@]4(C)[C@]3(C)CC[C@@H]12`, for which the growth was -39.5% [100 µM] (active).

On to `CC(C)(C)Nc1nc2c(OCCc3ccccc3)cccn2c1-c1ccc(Cl)cc1`, for which the growth was -22.4% (active).

Turning to `CCNCCCn1c2c(c3ccc(Cl)cc3c1=O)C(=O)c1cc(OC)cnc1-2`, the growth was 5.92% (active).

Take `NC(=O)c1c(NC(=O)c2ccc(Cl)cc2)sc2c1CCC(=O)C2`: the growth was 88.5%.

For `COc1cc(NC(=O)c2cncnc2Nc2ccc3c(ccn3Cc3cccc(F)c3)c2)cc(OC)c1`, the growth was 42.8%.

On to `O=S(=O)(NCCNc1cc(-c2cn(-c3ccccc3)nc2-c2cccc(O)c2)ccn1)c1ccc(Br)cc1`, for which the growth was -28.5% (active).

Consider `c1ccc2c(c1)[nH]c1c2cc[n+]2cc3c(cc12)CCCC3`, for which the growth is -14.5% (active).

As for `Cc1cc2nc(-c3c(N)ncc(C#N)c3-c3ccc(Cl)cc3)[nH]c2cc1C`, the growth was 66%.

With `COc1ccc(C(=O)/C=C/c2cc3ccccc3n3nnnc23)cc1`, the growth is 96.8%.

`CC(=O)c1c[nH]c2ccc(-c3ccnc(Nc4ccc(NC(=O)c5cccc(F)c5)c(CN5CCOCC5)c4)n3)cc12`: the growth was -32.9% (active).

For the molecule `O=C(CNc1nnc(-c2ccc(Cl)cc2)o1)Nc1ccc(-c2nc3ccccc3s2)cc1`, the growth is -10.2% (active).

`CN1CCC(COc2cnc(-c3cccc(Cn4nc(-c5cccc(C#N)c5)ccc4=O)c3)nc2)CC1`: the growth was 87.4%.

For the molecule `COc1ccc2nc(-n3nc(C)cc3C)c(-n3nc(C)cc3C)nc2c1`, the growth was 103%.

Regarding `CCCCCS(=O)(=O)Nc1ccc(C(=O)O)cc1`, the growth was 104%.

Take `COc1ccc(-c2cc(C(=O)N3N=C(c4ccc(N)cc4)CC3c3ccc(Cl)cc3)c3ccccc3n2)cc1` (stereo not given): the growth is 18.4%.

In the case of `CC(O)c1nc2c(c(=O)n(C)c(=O)n2C)n1C` (stereo not given), the growth was 105%.

With `O=C(/C=C/C(=O)c1ccccc1)c1ccccc1`, the growth is 107%.

`CC(=O)Oc1ccc(C23c4ccccc4C2(OC(C)=O)c2cc(OC(C)=O)ccc23)cc1` (stereo not given): the growth was 14.8%.

As for `COC(=O)c1cc(=O)nc(N/N=C/c2ccco2)s1`, the growth was 61.7%.

For the molecule `COC(=O)c1ccc(C)cc1`, the growth is 105%.

Turning to `COc1cc([C@@H]2c3cc4c(cc3[C@H](OC3OC5COC(c6ccccc6)OC5C(O)C3O)[C@H]3COC(=O)[C@H]23)OCO4)cc(OC)c1OC` (stereo not given in full), the growth was 17.5%.

As to `O=Nc1ccccc1N=O`, the growth was 91.7%.

`COc1cc(-c2nn(-c3ccc(C(=O)O)cc3)cc2C(=O)O)ccc1O`: the growth was 103%.

Turning to `CC(C)CC1NC(=O)C(CC(C)C)N(CO)C1=O` (stereo not given), the growth is 99.3%.

For `Clc1nc(Cl)c2ncn(-c3ccccc3)c2n1`, the growth was 3.71% (active).

Take `CCCCCCCC/C=C\CCCCCCCCOc1ccccc1CC(=O)NCC[N+]1(C)CCCC1`: the growth was 40.3%.

Consider `CC(C)(C)c1ccc(N2CSC(=S)N(c3ccc(C(C)(C)C)cc3)C2)cc1`, for which the growth was 111%.

On to `O=C(O)Cc1ccccn1`, for which the growth is 101%.

For `O=C(CSCC(=O)N/N=C/c1ccccc1O)N/N=C\c1ccccc1O`, the growth is 15.6%.

`COc1ccc(Oc2nc(NC3CCCC3)nc(Sc3ccc(OC)cc3)n2)cc1`: the growth was 93%.

Consider `CC1(C)CC(=O)c2c(ccc(C(=O)C[C@H](N)CO)c2N)O1`, for which the growth is 3.17% (active).

With `COc1ccc(-c2csc(NC(=O)CSc3nc(-c4ccccc4)cc(=O)[nH]3)n2)cc1`, the growth is 14.9%.

With `CNCCNc1nc2ccccc2c2c(=O)c3cc(F)ccc3oc12`, the growth was 59.1%.
